Bioassay records as filed in PubChem BioAssay.
Only some compounds are listed: those with a hit (about 3.1% of all), similar ones and a draw of the others.
Wnt bcat act: Wnt/beta-catenin pathway activators, primary screen, cell-based, plate reader, single point | 1.2% of 300,000 active | Wnt/beta-catenin reporter cell assay, activator | AID 743398, 2014 | activation, % at 9.35 µM; in the data active = activation above about 30%, passing the limit was not always enough; inconclusive = no clear call, values can overlap the other calls;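 also: 0% = neutral control wells and 100% = positive control wells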
esBAF inh: Bmi1 luciferase reporter increase in mESCs, primary screen, esBAF inhibitor project, mouse ES cells, Bmi1 luciferase knock-in, single point | 24 h; 100% = twice the neutral-well signal | AID 602393, 2012 | 2% of 350,000 active | reporter increase, % at 12.5 µM; in the data active = activation above about 40%; inconclusive = no clear call, values can overlap the other calls;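 also: 0% = median of the plate's neutral control wells and 100% = double that signal; a rise in the Bmi1 reporter signal indicates esBAF inhibition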
MITF TRPM1 HTS: activators of MITF-driven TRPM1 promoter reporter, primary screen, cell-based, SK-MEL-5, luciferase, single point | AID 588334, 2011 | activation, % at 12.5 µM | 0.75% of 300,000 active | SK-MEL-5 TRPM1-promoter luciferase, 24 h; % of positive control, neutral wells = 0;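 active = mean activation of at least 80% with every replicate also reaching 80%; inconclusive = mean reaches 80% but some replicate falls short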;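 also: 0% = neutral control wells and 100% = parthenolide positive control wells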
C2C12 statin: suppressors of statin myotoxicity in C2C12 myotubes, primary screen, cell-based, single point, plate reader. C2C12 myotubes + simvastatin, ATP luminescence, 48 h; scaled: DMSO 0, geranylgeraniol control 100. rescue of ATP level, % at 7.49 µM. 0.78% of 330,000 active;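 active = mean ATP rescue above about 67%, or every replicate alone reaching that limit, limit read from the data, passing the limit was not always enough; inconclusive = no clear call, values can overlap the other calls; inactive = mean under the limit and some replicate under it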;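 also: myotubes were challenged with 10 µM simvastatin during compound exposure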
Rtt109 Vps75: inhibitors of C. albicans Rtt109/Vps75 HAT, primary screen, biochemical, ThioGlo CoA-SH fluorescence, plate reader; AID 540336, 2011; inhibition, % at 34.9 µM; 0.16% of 330,000 active; Histone acetyltransferase RTT109 (Candida albicans (strain SC5314 / ATCC MYA-2876)), …; purified Rtt109/Vps75, 4 h;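 active = inhibition of at least 50% in every replicate; inconclusive = best replicate reaches 50% inhibition but some replicates fall short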
Target sequence (Q5AAJ8 whole entry, looked up): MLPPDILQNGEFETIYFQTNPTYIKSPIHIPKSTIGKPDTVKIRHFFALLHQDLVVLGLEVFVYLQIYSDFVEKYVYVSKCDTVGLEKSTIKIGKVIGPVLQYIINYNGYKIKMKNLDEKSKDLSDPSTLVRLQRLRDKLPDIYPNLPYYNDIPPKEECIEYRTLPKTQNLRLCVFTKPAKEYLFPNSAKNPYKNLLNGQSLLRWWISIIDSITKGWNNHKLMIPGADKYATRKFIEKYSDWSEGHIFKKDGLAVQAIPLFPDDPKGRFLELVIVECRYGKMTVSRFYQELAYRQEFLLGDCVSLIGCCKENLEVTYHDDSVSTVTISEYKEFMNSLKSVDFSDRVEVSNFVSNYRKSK
Active calls of the source: *; ? = inconclusive; · = not tested or not shown.

SMILES	Wnt bcat act	esBAF inh	MITF TRPM1 HTS	C2C12 statin	Rtt109 Vps75
CC(=O)c1sc(N/N=C/c2cccc(O)c2)nc1C	17	63*	93*	45	7
COc1cc(C(N)=O)ccc1OCc1ccccc1	5	14	24	117*	6
Cc1c(C(=O)OCC(=O)NCC2CCCO2)cccc1[N+](=O)[O-] (stereo not given)	37*	10	-11	-7	-8
Cc1c(Cl)cccc1Nc1nc(N)nc(CSCCO)n1	·	·	-11	·	16
CCOC(=O)C1=C(CSc2nc(-c3ccccc3)ccc2C#N)OC(N)=C(C#N)C1c1ccc(OC)cc1 (stereo not given)	·	54*	72	-2	-3
CO[C@@H]1CN(C)C(=O)c2cc(NC(C)=O)ccc2OC[C@H](C)N(C(=O)c2ccccc2F)C[C@H]1C	·	-2	·	12	·
Cc1ccc(NC(=O)C2COc3ccccc3O2)cc1 (stereo not given)	16	39	·	4	0
CCC(C)(C)c1ccc2c(c1)C(=O)c1ccccc1C2=O	39*	6	41	1	-5
O=C(Nc1ccc(F)cc1F)c1csc(-c2ccncc2)n1	21	·	3	·	2
O=C(Nc1ccc(F)c(Cl)c1)c1csc(COCCO)n1	23	51*	·	-16	·
Fc1ccc(CSc2nc3ccccc3[nH]2)cc1	·	33	104*	5	10
CC(=O)N(C)C[C@@H]1Oc2ncc(C#Cc3ccc(F)cc3)cc2C(=O)N([C@@H](C)CO)C[C@@H]1C	·	-1	·	-10	·
CCC(N=c1cc(-c2ccc(OC)cc2)oc2ccc(C)cc12)C(=O)O (stereo not given)	47*	·	53	·	-377
c1ccc2nc(N3CCCC3)c(N3CCCCC3)nc2c1	-3	-5	-7	-1	-1
CO[C@H]1CN(C)C(=O)c2cc(NC(=O)Nc3ccccc3)ccc2OC[C@@H](C)N(C(=O)CC2CC2)C[C@@H]1C	·	-4	·	-1	·
C[C@@H]1CN([C@H](C)CO)S(=O)(=O)c2ccc(C3=CCCC3)cc2O[C@H]1CN(C)S(C)(=O)=O	·	·	·	-2	·
O=C(NC1CCCCCCC1)c1ccc(F)cc1	29	-4	59	18	0
O=C(C[C@@H]1CC[C@@H]2[C@H](COC[C@H](O)CN2S(=O)(=O)c2ccccc2)O1)N1CCOCC1	·	1	·	-23	·
C[C@@H]1CCCCO[C@@H](CN(C)Cc2ccncc2)[C@@H](C)CN([C@H](C)CO)C(=O)c2cc(NC(=O)CCCN(C)C)ccc2O1	·	4	·	-27	·
CN1C(=O)c2cc(NC(=O)c3ccc(Cl)cc3)ccc2OC[C@@H]2O[C@H](CC(=O)O)CC[C@@H]21	·	3	·	7	·
C[C@@H]1CN([C@H](C)CO)C(=O)c2cccc(NC(=O)NC3CCCCC3)c2O[C@H]1CN(C)Cc1ccc(Cl)c(Cl)c1	·	-2	·	·	·
Cc1noc(C)c1-c1nc(CS(=O)(=O)c2ccc(Cl)cc2)no1	-2	·	10	·	-1
COc1ccc(C=NNc2ccc([N+](=O)[O-])cn2)cc1	16	52*	74	-8	3
CCOC(=O)c1nn(-c2ccc(F)cc2)cc1O	20	·	92*	·	-12
CCOC(=O)Cc1csc(NC(=O)CC)n1	2	11	16	6	-7
SMILES	Wnt bcat act	esBAF inh	MITF TRPM1 HTS	C2C12 statin	Rtt109 Vps75
COC(=O)N(C)C[C@H]1OCc2cn(nn2)CCCC(=O)N([C@@H](C)CO)C[C@H]1C	·	0	·	-13	·
Cc1cccc(Cn2cc(SCC(=O)Nc3nccs3)c3ccccc32)c1	41*	65*	68	10	-4
c1ccc(-c2cn3c(n2)SCC3)cc1	-1	24	51	·	2
Nc1nonc1C(=O)N/N=C/c1ccc(Br)o1	-1	·	·	·	-1
COc1ccccc1C(=O)Nc1ccc2c(c1)OC[C@@H](C)N(CC1CC1)C[C@H](C)[C@H](OC)CN(C)C2=O	·	-3	·	0	·
COc1cccc(C(=O)NCCn2ccc3ccccc32)c1	24	71*	·	6	13
CC(C)Cc1cc(C(=O)Nc2ccc(F)cc2F)no1	13	79*	70	-6	7
CCCNC(=O)[C@H]1[C@H](CO)[C@H]2Cn3c(ccc(-c4ccccc4F)c3=O)[C@@H]1N2CCC	·	1	·	3	·
CC(NC(=O)Nc1ccc(O)cc1)(C(F)(F)F)C(F)(F)F	·	-7	-6	-1	-18
CCOCCCN1CN(S(=O)(=O)c2ccc(Cl)cc2)c2nc3ccccc3nc21	·	28	18	133*	-6
COC(=O)c1ccc(OCCOc2ccccc2)cc1	·	46*	75	-6	1
CCCNC(=O)c1ccc(N2CCC3(CC2)CC(c2cccc(Br)c2)=NO3)c(NC(=O)c2ccccc2)c1	-5	·	-6	·	7
O=[N+]([O-])c1ccc(NN=Cc2ccc(O)cc2)nc1	67*	95*	44	-7	3
CCCC(=O)Nc1nc(-c2ccc3c(c2)OCCO3)cs1	25	33	91*	1	-4
Fc1cnc(N2CCc3ccccc32)nc1N1CCc2ccccc21	11	47*	35	-21	3
CCOC(=O)C(C)Sc1nc2c(cnn2-c2ccc(C)cc2)c(=O)[nH]1 (stereo not given)	·	-9	0	97*	-4
CNC[C@@H]1Oc2ccc(NC(=O)Nc3ccc(F)cc3)cc2CC(=O)N([C@@H](C)CO)C[C@H]1C	·	0	·	0	·
CC(C)(C)C(=O)N1CCc2cc(-c3csc(N)n3)ccc21	·	-54	-13	-31	3
CNC(=O)C[C@H]1CC[C@@H]2[C@H](COc3ccc(NC(=O)Nc4ccc(C)cc4)cc3C(=O)N2C)O1	·	7	·	2	·
COc1ccc(/C(N)=N/OC(=O)CC2CCCCC2)cc1OC	2	13	16	3	-9
CC(C)(C)c1csc(NC(=O)c2cccs2)n1	·	103*	51	-4	-1
COC(=O)c1ccc(Cn2cc(C(F)(F)F)ccc2=O)cc1	-2	·	6	·	-5
O=C(NCC1CCCO1)c1c(O)c2ccccc2[nH]c1=O (stereo not given)	·	51*	·	-3	0
CC(/C=C/c1ccc2c(c1)OCO2)=N\NC(=O)c1cccc([N+](=O)[O-])c1	0	6	-4	-133	-6
O=C(C[C@H]1CC[C@@H]2[C@H](COC[C@H](O)CN2C(=O)Nc2cc(Cl)cc(Cl)c2)O1)NCC1CCCCC1	·	2	·	-1	·
Cc1ccsc1C(=O)Nc1nccs1	6	13	11	-25	-4
CCCCn1c(-c2ccc(F)c(F)c2)nc2cc3[nH]c(=O)c(C(C)C)nc3cc21	10	-1	3	13	-4
CCOc1cc(C)c(Cl)cc1S(=O)(=O)N1CCCC1	-3	-3	-4	81*	-3
